The source of these data is PubChem BioAssay (NCI).

Test systems include NCI-H23 lung; NCI-H226 lung; NCI-H322M lung; HOP-62 NSCLC; NCI-H460 lung; HOP-92 NSCLC; NCI-H522 lung; A549/ATCC NSCLC; 786-0 renal; COLO 205 colon; DU-145 prostate; K-562 leukemia; MDA-MB-231 breast; RXF 393 renal; SF-268 CNS; SF-539 CNS; UACC-257 melanoma; M14 melanoma; SF-295 CNS; MALME-3M melanoma.
Holding throughout (experiment): NCI-60 one-dose screen, 48 h (100 = growth as untreated, 0 = no growth, -100 = all killed)
Settings in all cases: 10 µM unless noted

Compounds without any hit were thinned out: in the full panel of roughly 83,000, 20% have a hit.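 Cells were grown in 96-well plates and exposed to the test compound at a single concentration for 48 hours; results are reported as percent growth, with values below 10 considered active.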 Unmarked numbers belong to inactive results. Active and inactive are the calls of the source.

On to `CC(=O)O[C@H]1CC[C@]2(C)[C@H]3CC[C@]4(C)[C@@H](OC(C)=O)CC[C@H]4[C@@H]3[C@@H](C)[C@]2(O)C1`, for which the growth with NCI-H23 lung was 111%; in the assay on NCI-H226 lung it was 104%; in the assay with NCI-H322M lung, 106%; with HOP-62 NSCLC it was 105%; in the assay with NCI-H460 lung, 116%; in the assay on HOP-92 NSCLC, 108%. Further, the growth is 94.8% in the assay with NCI-H522 lung; 114% in the assay on A549/ATCC NSCLC; 103% in the assay on 786-0 renal; 104% in the assay with COLO 205 colon; 107% in the assay on DU-145 prostate; 85.1% with K-562 leukemia. For the same molecule, the growth in the assay on MDA-MB-231 breast was 108%; in the assay with RXF 393 renal, 114%; with SF-268 CNS, 112%; in the assay with SF-539 CNS, 99.6%; in the assay with UACC-257 melanoma, 127%; in the assay with M14 melanoma, 109%.

For the molecule `COc1cccc(C=NC(Cc2cnc[nH]2)C(=O)O)c1O` (configuration not stated), the growth was 107% with NCI-H23 lung; 94.8% in the assay on NCI-H226 lung; 95.5% with NCI-H322M lung; 87.6% with HOP-62 NSCLC; 107% with NCI-H460 lung; 56% with HOP-92 NSCLC. The growth with NCI-H522 lung is 59.3%; in the assay with A549/ATCC NSCLC, 91.5%; in the assay on 786-0 renal, 97.2%; with COLO 205 colon, 122%; with DU-145 prostate, 121%; with K-562 leukemia, 135%. For the same molecule, the growth in the assay on MDA-MB-231 breast was 102%; in the assay with RXF 393 renal, 3.56% (active); in the assay with SF-268 CNS, 112%; in the assay with SF-295 CNS, 70.3%; in the assay on SF-539 CNS, 93.1%; with UACC-257 melanoma, 46.7%. Besides, the growth in the assay on M14 melanoma was 89.7%.

For the molecule `O=C1C=C(N2C3C4CCC(C4)C32)C(=O)C=C1c1ccccc1` (configuration not stated), the growth with NCI-H23 lung was 106%; in the assay on NCI-H226 lung it was 107%; with NCI-H322M lung, 107%; in the assay with HOP-62 NSCLC, 108%; in the assay with NCI-H460 lung, 90.2%; with HOP-92 NSCLC it was 96.9%. The growth was 51% with NCI-H522 lung; 94.9% in the assay on A549/ATCC NSCLC; 102% with 786-0 renal; 115% in the assay with COLO 205 colon; 105% in the assay with DU-145 prostate; 32.9% with K-562 leukemia. In addition, the growth in the assay with MALME-3M melanoma is 55.4%; with MDA-MB-231 breast, 76.6%; with SF-268 CNS, 89.6%; with SF-539 CNS, 96.5%; with UACC-257 melanoma it was 73.1%; in the assay on M14 melanoma it was 111%.

For `COC(=O)C1OC(Oc2ccc(N(CCCl)CCCl)cc2)C(OC(C)=O)C(OC(C)=O)C1OC(C)=O` (configuration not stated), the growth is 92.9% in the assay with NCI-H23 lung; 96.7% in the assay with NCI-H226 lung; 108% in the assay with NCI-H322M lung; 94.4% with HOP-62 NSCLC; 29.3% in the assay on NCI-H460 lung; 78% with HOP-92 NSCLC. For the same molecule, the growth with NCI-H522 lung is 67.9%; in the assay on A549/ATCC NSCLC, 75.9%; with 786-0 renal, 75%; with COLO 205 colon it was 95.3%; in the assay on DU-145 prostate, 104%; with K-562 leukemia it was 94.6%. Also, the growth is 96.1% with MALME-3M melanoma; 88.5% with MDA-MB-231 breast; 79.1% with SF-268 CNS; 53.1% in the assay on SF-295 CNS; 70.9% with SF-539 CNS; 79.6% in the assay with UACC-257 melanoma. Further, the growth in the assay on M14 melanoma is 102%.

Consider `COC(=O)C1CCC(NC(=O)c2csc([C@@H](C[C@H](C(C)C)N(C)C(=O)[C@@H](NC(=O)[C@H]3CCCCN3C)C(C)C)OC(C)=O)n2)CC1` (some centres not stated), for which the growth in the assay with NCI-H23 lung was 32%; in the assay with NCI-H226 lung, 17%; in the assay with NCI-H322M lung it was 47.8%; in the assay with HOP-62 NSCLC, 7.46% (active); in the assay on NCI-H460 lung, 6.14% (active); with HOP-92 NSCLC it was 32.2%. In addition, the growth with NCI-H522 lung was -25% (active); in the assay with A549/ATCC NSCLC, 15.9%; in the assay on 786-0 renal, 13%; in the assay with COLO 205 colon it was -71.1% (active); in the assay on DU-145 prostate, 9.8% (active); in the assay with K-562 leukemia, 10%. For the same molecule, the growth with MALME-3M melanoma is 57.8%; with MDA-MB-231 breast, 12.1%; with SF-268 CNS, 22.6%; with SF-295 CNS, 2.5% (active); in the assay on SF-539 CNS it was -10.1% (active); with M14 melanoma, 1.47% (active).

As to `CC(C)=CCC/C(C)=C/C=N\N=C(/N)N[N+](=O)[O-]`, the growth with NCI-H23 lung was 97.6%; in the assay on NCI-H226 lung, 99.3%; in the assay with NCI-H322M lung, 95.9%; with HOP-62 NSCLC it was 87.2%; with NCI-H460 lung, 110%; with HOP-92 NSCLC, 89.8%. In addition, the growth in the assay with NCI-H522 lung is 47.7%; with A549/ATCC NSCLC, 97.4%; in the assay on 786-0 renal, 80.4%; with COLO 205 colon it was 103%; in the assay on DU-145 prostate, 102%; in the assay with K-562 leukemia, 95.9%. Also, the growth is 93.5% in the assay on MALME-3M melanoma; 122% with RXF 393 renal; 93% with SF-268 CNS; 101% with SF-295 CNS; 89.2% in the assay on SF-539 CNS; 107% in the assay on UACC-257 melanoma.

With `C=CCCCCCCCCC(=O)[O-].C=CCCCCCCCCC(=O)[O-].[Zn+2]`, the growth in the assay on NCI-H23 lung is 96.9%; in the assay with NCI-H226 lung, 115%; in the assay with NCI-H322M lung, 103%; with HOP-62 NSCLC, 119%; in the assay on NCI-H460 lung it was 106%; in the assay on HOP-92 NSCLC, 72.5%. Moreover, the growth in the assay on NCI-H522 lung is 119%; in the assay on A549/ATCC NSCLC, 101%; in the assay on 786-0 renal it was 97.2%; with COLO 205 colon it was 127%; in the assay on DU-145 prostate, 114%; in the assay with K-562 leukemia it was 92%. For the same molecule, the growth is 108% in the assay with MALME-3M melanoma; 106% in the assay on SF-268 CNS; 97.7% in the assay with SF-295 CNS; 97.9% with SF-539 CNS; 98.5% in the assay with UACC-257 melanoma; 107% with M14 melanoma.

Regarding `C=CCc1cc2c(cc1OCC)OCO2`, the growth in the assay on NCI-H23 lung is 95.6%; in the assay on NCI-H226 lung, 99.3%; in the assay on NCI-H322M lung, 114%; in the assay on HOP-62 NSCLC, 64.7%; in the assay on NCI-H460 lung it was 102%; in the assay on HOP-92 NSCLC it was 81.1%. In addition, the growth is 74.5% with NCI-H522 lung; 88.9% in the assay on A549/ATCC NSCLC; 92.4% with 786-0 renal; 108% in the assay with COLO 205 colon; 108% in the assay with DU-145 prostate; 114% with K-562 leukemia. The growth in the assay on MALME-3M melanoma is 116%; with MDA-MB-231 breast, 110%; in the assay with SF-268 CNS, 94.8%; in the assay on SF-295 CNS, 93.6%; in the assay with SF-539 CNS, 99.1%; in the assay with UACC-257 melanoma, 105%. Also, the growth in the assay with M14 melanoma is 92.9%.
